Among the data in PubChem BioAssay (NCI) are growth values, retold here.

About 83,000 compounds went through this panel and 20% of them were active in at least one assay; those are over-represented in the sample as a whole.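 48-hour exposure, single concentration, 96-well plates; percent growth endpoint where 0 means no net growth. Active: below 10.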 Calls of active or inactive are those of the source.

The first experiment concerns 786-0 renal. The experiment is described as follows: NCI-60 one-dose screen, 48 h (100 = growth as untreated, 0 = no growth, -100 = all killed). The conditions noted are these: 10 µM unless noted.
On to `CCOC(=O)c1csc(NC(=O)COc2ccc(/C=C3\Oc4ccccc4C3=O)cc2)n1`, for which the growth was 68.4% (inactive).

In the case of `CC(C)C1=NOC(=O)C1=Cc1cn(-c2ccccc2)nc1-c1ccc(F)cc1`, the growth was 77.4% (inactive).

With `CCOC(=O)C/C(=N\Nc1cc(=O)[nH]c2ccc(Br)cc12)C(=O)OCC`, the growth is 106% (inactive).

With `Cc1cc(=O)n(C(=O)Nc2ccccc2Cl)c2cc(O)ccc12`, the growth was 103% (inactive).

Regarding `CSc1nnc(-c2cc3c([nH]c4ccccc43)c(-c3cccc(O)c3)n2)n1-c1ccccc1`, the growth is 24.1% (inactive).

In another experiment the test system is COLO 205 colon. The description is as above. The conditions noted are these: 10 µM unless noted.
Regarding `COc1ccc(OC)c(/C=N/Nc2ncnc3c2c(C)nn3C)c1`, the growth is 102% (inactive).

As to `Cc1c[n+](Cc2ccc3ccccc3c2)cn1Cc1ccc2ccccc2c1`, the growth is -78.7% (active).

Consider `COc1cc(OC)c(/C=C/C(=O)c2c(OC)cccc2OC)c(OC)c1`, for which the growth is -13.4% (active).

For the compound `COC(=O)c1c(C)nc(C)c2c1C(=O)C(Br)=C(NCc1ccccc1)C2=O`, the growth is -11.8% (active).

`CCNCCNc1cc(-c2ccc(C(F)(F)F)cc2)c(C#N)c2nc3ccccc3n12`: the growth is -80.4% (active).

Take `CSc1nc2ccccc2cc1/C=[N+](\[O-])c1ccccc1`: the growth was 103% (inactive).

With `CC(=O)Oc1ccc(N2C(=O)C(Cl)=C(Nc3cccc(C(F)(F)F)c3)C2=O)cc1`, the growth was 93.4% (inactive).

Take `CC(=O)Oc1ccc(C)cc1C`: the growth is 125% (inactive).

On to `O=C(Nc1ccc(Oc2cccc(Cl)c2)c(Cl)c1)c1cnccn1`, for which the growth is 12.3% (inactive).

In the case of `CCC(=O)Oc1ccc(-c2ccccc2)cc1Br`, the growth is 109% (inactive).

`CCN(CC)CC(O)COc1c(Br)c(Br)c(Br)c2c1OC(C)(C)C2` (stereo unspecified): the growth was 67.7% (inactive).

`Fc1cc2c(cc1Cl)N(c1ncnc3ccc(-c4ccc5n[nH]nc5c4)cc13)CC2`: the growth is 109% (inactive).

Turning to `Nc1c(C(=O)Nc2ccncc2)sc2nc3c(cc12)C(O)CCC3` (stereo unspecified), the growth was 113% (inactive).

Take `CCOC(=O)c1cc2c(n1Cc1cc(OC)c(OC)c(OC)c1)-c1nc(N)sc1CCC2`: the growth was 40.3% (inactive).

For the compound `Cc1ccc(Nn2c(SCC(=O)Nc3nc(-c4ccccc4)cs3)nc(C)c2C)cc1`, the growth was 27.1% (inactive).

For the compound `O=C(NCc1ccc(Cl)cc1Cl)C1CCC(=O)N1c1cccs1` (stereo unspecified), the growth is 96.8% (inactive).

For the compound `COc1cc(C2c3cc(OC(C)=O)c(OC)cc3CC3C(=O)OCC32)ccc1OC(C)=O` (stereo unspecified), the growth is 119% (inactive).

For `CCOC(=O)c1ccc(NC(=O)c2nc(-c3cc(OC)c(OC)c(OC)c3)n(-c3ccc(Cl)cc3)n2)cc1`, the growth was 104% (inactive).

Consider `Cc1nc2sc(C(=O)Nc3cccc(Br)c3)c(N)c2cc1C(O)c1ccccc1` (stereo unspecified), for which the growth is 16.6% (inactive).

`OB1OCc2cc(/C=C/c3cccc(C(F)(F)F)c3)ccc21`: the growth was 25.6% (inactive).

For the compound `COC(=O)[C@@H](CCCCNC(=O)[C@]12CCC(C)(C)C[C@@H]1C1=CC[C@@H]3[C@@]4(C)C/C(=C/c5ccco5)C(=O)C(C)(C)[C@@H]4CC[C@@]3(C)[C@]1(C)CC2)NC(=O)[C@]12CCC(C)(C)C[C@@H]1C1=CC[C@@H]3[C@@]4(C)C/C(=C/c5ccco5)C(=O)C(C)(C)[C@@H]4CC[C@@]3(C)[C@]1(C)CC2`, the growth was 120% (inactive).

Consider `COc1c(C(=O)Nc2ccc(C)c(Br)c2)ccc2ccccc12`, for which the growth is 101% (inactive).

For the compound `COC(=O)CC[C@@H]1O[C@@H](c2cccc(C(F)(F)F)c2)[C@@H](O)[C@H]1O`, the growth is 108% (inactive).

Turning to `COc1ccc(/C=C(\C#N)n2nnc3cc(F)c(F)cc32)cc1`, the growth was 38.2% (inactive).

For the compound `CCCC/C(CC)=N\NS(=O)(=O)c1ccc([N+](=O)[O-])cc1`, the growth was 105% (inactive).

For `CCC(C(=O)[C@@H](C)[C@@H](O)[C@H](C)[C@@H]1O[C@@H]([C@@H](CC)C(=O)ONC(=O)c2ccccc2)CC[C@@H]1C)[C@H]1O[C@]2(C=CC(=O)[C@]3(CC[C@@](C)([C@H]4CC[C@](O)(CC)[C@H](C)O4)O3)O2)[C@H](C)C[C@@H]1C` (stereo partly specified), the growth is -26% (active).

`COC(=O)[C@]12CCC(C)(C)C[C@H]1[C@H]1/C(=N/OCCc3nn[nH]n3)C[C@@H]3[C@@]4(C)CC[C@H](OC(C)=O)C(C)(C)[C@@H]4CC[C@@]3(C)[C@]1(C)CC2`: the growth was 41.4% (inactive).

Turning to `N#CC(C#N)N=Nc1ccc(Br)cc1`, the growth was -28.7% (active).

Turning to `CCOC(=O)NC(C)C`, the growth is 129% (inactive).

With `CCCNC(=O)Nc1ccc2cc3ccc(NC(=O)NCCC)cc3nc2c1`, the growth is 99.3% (inactive).

For the compound `C=CCN=c1sc2c(n1NC(=O)c1cc3ccc1CCc1ccc(cc1)CC3)C(=O)c1ccccc1C2=O`, the growth was 19.2% (inactive).
